This note sets out measurements from the OligoGym collection.
Also: reference of the scale not given here.

One test has as its target ACOT6. In words: pooled miR-30 sensor sort-seq; sequence = guide strand. To be noted: shRNA.
The sequence TTCTGGGTAACAGATTATCTGG came in with a sensor-assay potency score (higher = more potent) of -1.27.

In turn, TAGTGATTTTTACTTTTCCTAG returned a sensor-assay potency score (higher = more potent) of -1.27.

In turn, TATCCTTGTAATGTAGAGGAGC showed a sensor-assay potency score (higher = more potent) of -0.764.

Take TTTAGGAATAATCATATCCTTG: the sensor-assay potency score (higher = more potent) is -0.802.

TAATGTAGAGGAGCTACTGTGT: the sensor-assay potency score (higher = more potent) was 0.0472.

The next test has as its target ACRV1. The test is described as above. The conditions noted are these: shRNA.
In turn, TAGGCTGACTTGATGTTCCTCT came in with a sensor-assay potency score (higher = more potent) of 0.616.

As to TTGAACCATGAATTGGAGTTTT, the sensor-assay potency score (higher = more potent) was -1.17.

As for TTTGCATCCTCGTTCCATGGGA, the sensor-assay potency score (higher = more potent) is 0.226.

Consider TCTTCTTTAACATGCACTGCTG, for which the sensor-assay potency score (higher = more potent) is -0.6.

As for TTCGACAGCATATAATTTGCAT, the sensor-assay potency score (higher = more potent) was -0.0881.

On to TTCAAAGATCTTCTTTAACATG, for which the sensor-assay potency score (higher = more potent) is -1.23.

As for TTTTCCACCTTCAAAGATCTTC, the sensor-assay potency score (higher = more potent) is -0.56.

TGAAGTTTGATGATCTATGGAG gave a sensor-assay potency score (higher = more potent) of 0.139.

In the case of TCTTTAACATGCACTGCTGGGA, the sensor-assay potency score (higher = more potent) is -0.397.

With ATTCATATAAGCACATGTGTAG, the sensor-assay potency score (higher = more potent) was -0.436.

In the case of TCAAAGATCTTCTTTAACATGC, the sensor-assay potency score (higher = more potent) was -0.277.

In turn, TCGACAGCATATAATTTGCATC registered a sensor-assay potency score (higher = more potent) of -1.21.

As to TTTAACATGCACTGCTGGGAAT, the sensor-assay potency score (higher = more potent) was -1.59.

On to ATCTTCTTTAACATGCACTGCT, for which the sensor-assay potency score (higher = more potent) was -0.185.

Take ATAATTTGCATCCTCGTTCCAT: the sensor-assay potency score (higher = more potent) was -0.172.

On to TTAGGCTGACTTGATGTTCCTC, for which the sensor-assay potency score (higher = more potent) was -0.162.

On to TTGCATCCTCGTTCCATGGGAG, for which the sensor-assay potency score (higher = more potent) came out at 0.0526.

As for TAATTTGCATCCTCGTTCCATG, the sensor-assay potency score (higher = more potent) was -0.581.

As for TTCTTTAACATGCACTGCTGGG, the sensor-assay potency score (higher = more potent) was -0.734.

Regarding TAATATTGTGCCTGAAGGCTGT, the sensor-assay potency score (higher = more potent) was determined as 0.0194.

The target in another test is ACSL3. The test is described as above. To be noted: shRNA.
Consider TTGTAGTCCCACACTTCGGAAA, for which the sensor-assay potency score (higher = more potent) was -1.33.

On to TTTGATTTCACAGCAAACTAAT, for which the sensor-assay potency score (higher = more potent) is -0.867.

In the case of TAATCTTTAAGCATCCATCGGG, the sensor-assay potency score (higher = more potent) came out at 0.641.

Sequence TTTCACAGCAAACTAATGGTGC registered a sensor-assay potency score (higher = more potent) of -0.648.

Sequence AATCTTTAAGCATCCATCGGGT had a sensor-assay potency score (higher = more potent) of -0.577.

TAATTCTAGAACATGGGCCAGA returned a sensor-assay potency score (higher = more potent) of -0.696.

TAATTTTTGAAGACTGATCTGC yielded a sensor-assay potency score (higher = more potent) of 0.522.

TTTTCTTGTCTTGACTCGGAGA registered a sensor-assay potency score (higher = more potent) of -0.78.

In turn, TTTTGCTTCATTTTTGTAGTAC returned a sensor-assay potency score (higher = more potent) of 0.298.

TTTTTCTTGTCTTGACTCGGAG came in with a sensor-assay potency score (higher = more potent) of -0.445.

On to ATACTGTCCAAGAATAACCTTT, for which the sensor-assay potency score (higher = more potent) is -0.208.

TACTAGTGGAAGATTCTTCAAA yielded a sensor-assay potency score (higher = more potent) of -0.312.

For the sequence TTTACTAGTAATGATGTTGGTC, the sensor-assay potency score (higher = more potent) is 0.628.

With TTGAATTTACAGGCTTTGCTTT, the sensor-assay potency score (higher = more potent) is -0.455.

TTGCTGAAATAGCAGCTTCGGA: the sensor-assay potency score (higher = more potent) was -0.935.
